The values below come from PubChem BioAssay (NCATS).

Results filed as inconclusive are left out. Values without a mark were called inactive. Activity calls are given as the source filed them. Calls come from the whole dose curve; as a rule, active = well fitted inhibition curve with a large enough effect; inconclusive = small, poorly fitted or top-dose-only effect; inactive = flat fitted curve, though single readings scatter.

The test concerns Zika virus NS2B-NS3 protease. Description: Primary screen GU AMC qHTS for Zika virus inhibitors (AID 1347154).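 Note: 0% = no-inhibitor control and -100% = no-enzyme control; nearly all actives have a fitted effect of over 70% in size.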 The following applies: Zika NS2B-NS3 unlinked protease, AMC fluorogenic substrate; series mostly up to 54.1 µM; activity change, negative = inhibition: at the top concentration. Put shortly:
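Fluorogenic AMC-substrate cleavage by noncovalent NS2B-NS3 protease complex (25 nM, pH 8.0 Tris buffer with Tween 20) followed for 15 minutes at room temperature (~20% conversion). Percent inhibition from ex340/em450 signal change, fitted by 4-parameter Hill equation.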
Turning to `CCOC(=O)C(c1c(O)c2ccccc2oc1=O)c1c(O)c2ccccc2oc1=O`, the “activity change, negative = inhibition” value is 4.75%. On the same count and under the same terms, the same measure for `C[C@]12CC[C@H]3[C@@H](CCC4=CC(=O)CC[C@@]43C)[C@@H]1CC[C@@H]2C(=O)O`: 0.908%. For `COc1cc(CC(C)N)cc2c1OCO2` (configuration not stated), the “activity change, negative = inhibition” value was -0.106% [at 104 µM]. Take `Oc1c(Br)cc(Br)cc1Br`: the “activity change, negative = inhibition” value was 3.71%. `O=C(CBr)Nc1ccc(Cl)cc1C(=O)c1ccccc1F`: the “activity change, negative = inhibition” value was -6.53%. For the molecule `CC(CC(C(N)=O)(c1ccccc1)c1ccccc1)N(C)C` (configuration not stated), the “activity change, negative = inhibition” value is 4%. For the molecule `COc1cc(CC(C)N)c(OC)cc1Br` (configuration not stated), the “activity change, negative = inhibition” value is -1.56% [at 104 µM].

Turning to `C[N+]1(CCC(C(N)=O)(c2ccccc2)c2ccccc2)CCCCC1`, the “activity change, negative = inhibition” value was 4.21%. Turning to `CNC(=O)NC(O)C(Cl)(Cl)Cl` (configuration not stated), the “activity change, negative = inhibition” value was -0.312%. For the molecule `COP(=O)(OC)C(O)C(Cl)(Cl)Cl` (configuration not stated), the “activity change, negative = inhibition” value was -0.777%. On to `CN1C(=O)CN=C(c2ccccc2)c2cc([N+](=O)[O-])ccc21`, for which the “activity change, negative = inhibition” value is 4.41%. Same read-out and setting: the same measure for `C[C@@H]1CN(C2CCC(C#N)(c3ccc(F)cc3)CC2)CC[C@]1(C(=O)O)c1ccccc1` (some centres not stated): 2.3%; for `CCC1(c2ccccc2)CCC(=O)NC1=O` (configuration not stated): -2.05%; for `OC(c1ccccc1)(c1ccccc1)C1CCNCC1`: -6.82%. Turning to `NCc1cccnc1`, the “activity change, negative = inhibition” value is 5.09%. `CN1CCC(N(Cc2ccccc2)c2ccccc2)CC1`: the “activity change, negative = inhibition” value is 0.0149%. As for `CCN(Cc1ccc(Cl)nc1)/C(=C/[N+](=O)[O-])NC`, the “activity change, negative = inhibition” value was 1.34%. On the same count and under the same terms, in the case of `CN(C)CCc1c[nH]c2ccc(O)cc12` it was -4.83% [at 104 µM]; in that of `O=C(CCCCl)c1ccc(F)cc1`, -7.59%. `N#Cc1nn(-c2c(Cl)cc(C(F)(F)F)cc2Cl)c(N)c1S(=O)C(F)(F)F` (configuration not stated): the Potency entry was “inactive”. With `NC1(c2ccccc2)CCCCC1`, the “activity change, negative = inhibition” value is 0.467% [at 104 µM]. Consider `Nc1ccc(Cl)cc1C(=O)c1ccccc1F`, for which the “activity change, negative = inhibition” value is -1.29%.
